# Screens from PubChem.
# Sampled rows, rich in hits. Any-hit rate of the full collection: about 8.1%.
# SW480 rerep: induces DNA re-replication in SW480 colon adenocarcinoma cells; SW480 DNA re-replication, Hoechst DNA content imaging, 48 h; Potency, µM (top dose mostly 46.1 µM), without a hit: at the highest dose re-replication activation, hits mostly activators; hit rate 1.8% among 340,000; AID 624297; further: % of control where 0% means no effect; nearly all actives have a fitted effect of over 55% in size
#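 Image-based DNA-content assay: after two days of treatment, nuclei were labelled with the DNA dye Hoechst and imaged, and hits were compounds raising the count of nuclei showing high fluorescence intensity.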
# KB-V1 cytotox: KB-V1 MDR subline cytotoxicity; KB-V1 MDR cells viability, CellTiter-Glo, 72 h; Potency, µM (titrated, usually from 46.1 µM), usual class: cytotoxic; hit rate 3.4% among 400,000; AID 1347076; further: on the % scale 0 is the no-effect control and ±100 the full control effect; nearly all actives have a fitted effect of over 60% in size
#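 Readout: CellTiter-Glo luminescence, 10 min after addition. Cells: KB-V1 MDR subline, 72 h at 37 degrees C with compound. Analysis: corrected, normalized data fitted to concentration-effect curves.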
# KB-3-1 tox: kills parental KB-3-1 adenocarcinoma cells | KB-3-1 viability, CellTiter-Glo ATP luminescence, 72 h | Potency, µM (top dose mostly 46.1 µM), actives largely listed as cytotoxic | hit rate 1.4% among 400,000; further: on the % scale 0 is the no-effect control and ±100 the full control effect; nearly all actives have a fitted effect of over 60% in size
#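 72 h, 37 °C compound treatment of KB-3-1 parental cells; CellTiter-Glo added, 10 min, luminescence read. Data corrected against DMSO-only plates and normalized before curve fitting.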
# ELG1 repair inh: ELG1-dependent DNA repair inhibition | HEK293T ELG1-luciferase reporter, luminescence, 16 h; DNA damage induced by 5-fluorouridine | Potency, µM (top dose mostly 46.1 µM), for inactives: top-dose activity change, negative = inhibition, most hits filed as inhibitors | hit rate 2.3% among 330,000; further: on the % scale 0 is the no-effect control and ±100 the full control effect; nearly all actives have a fitted effect of over 55% in size
#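 Quantitative HTS, concentration-response format. 2,000 cells/well co-treated with 5-fluorouridine and compound, 16 hr in 5% CO2 at 37 °C; ONE-Glo luminescence read after 30 min.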
# MCF10A rerep: DNA re-replication induction in MCF 10a cells | MCF 10A DNA re-replication, Hoechst nuclear intensity, 48 h | Potency, µM (doses to about 46.1 µM), without a hit: at the highest dose activity, positive = re-replication, hits mostly activators | hit rate 2.9% among 350,000; further: % of control where 0% means no effect; nearly all actives have a fitted effect of over 50% in size
# The depositor's hits bear a star; i = inactive; ? = inconclusive; nt = not tested or not shown; [ ] = remark or other dose. The call rests on the fitted dose curve; in most records, active means well fitted curve in the direction sought with a large enough effect; inconclusive means small, poorly fitted or top-dose-only effect, or another doubt; inactive means no such curve, though single readings can be large; an effect the other way counts as inactive or inconclusive. Potency means the concentration at half of the fitted maximal effect.
SMILES,SW480 rerep,KB-V1 cytotox,KB-3-1 tox,ELG1 repair inh,MCF10A rerep
CC(=O)c1cccc(-c2ccnc3c2CC(C(=O)Nc2cccc(OC(F)(F)F)c2)O3)c1 (configuration not stated),nt,i,i,nt,nt
CCCOc1ccc(/C=C/c2[nH]c(=O)[nH]c(=O)c2[N+](=O)[O-])cc1OCC,?,i,i,-25%,?
Cc1ccccc1OCC(=O)Nc1ccc(-c2nc3ccccc3o2)cc1,nt,i,i,nt,nt
CC(=O)Nc1ccc(NC(=O)C(C)OC(=O)C2CCCCC2)cc1 (configuration not stated),-10%,i,i,4%,-1%
CCOC(=O)C1=C(N)Oc2ccc3ccccc3c2C1c1cccnc1 (configuration not stated),-1%[9.22 µM],11µM*,?,-10%,?
CC1CC(C)CN(C(=S)Nc2ccc(OC(F)F)cc2)C1 (configuration not stated),-6%,21µM*,i,10%,18%
O=C(Nc1nc2c(s1)CCCC2)c1ccc(Br)s1,?,5.2µM*,16µM*,?,0%
CCCCc1c(-c2cccc(OC)c2)ncn1CCc1ccccc1OC,nt,12µM*,?,nt,nt
C/C(=N\NC(=O)CCC(=O)O)c1c(-c2ccccc2)c2cc(Br)ccc2[nH]c1=O,-6%,i,i,0%,-3%
COc1cc(OC)c(S(=O)(=O)Nc2ccccc2N2CCCCC2)cc1NC(C)=O,0%,i,i,0%,-12%
CCc1nnc2c3ccccc3nc(Nc3ccc(F)c(Cl)c3)n12,nt,?,i,nt,nt
Cc1nn(-c2ccccc2)c(C)c1NC(=O)COc1ccc(C#N)cc1,4%,18µM*,i,-15%,?
Cc1oncc1C(=S)Nc1ccccc1,6.5µM*,i,i,5%,8.2µM*
Cc1[nH]c2ccccc2c1C(=O)CSc1nc2ccccc2c(=O)n1CCCN1CCOCC1,4%,i,i,?,15µM*
CCOc1ccc(-c2csc(Cn3c(CN4CCN(C)CC4)nc4ccccc4c3=O)n2)cc1,?,?,i,21µM*,?
COc1cccc(-c2nc(Cn3c(=O)cc(C)c4c(C)nn(-c5ccccc5)c43)c(C)o2)c1OC,nt,i,i,nt,nt
CC(=O)Nc1ccc(NC(=O)C(C)OC(=O)c2ccc3[nH]c(C)c(C)c3c2)cc1 (configuration not stated),?,i,i,?,20%
CC(C)c1ccc(/C=C/C2=NNC(=O)CC2)cc1,?,0.18µM*,0.73µM*,?,?
CC(Sc1nnnn1-c1ccccc1)C(=O)Nc1ccc(Cl)cn1 (configuration not stated),-2%,18µM*,i,?,?
CC1(C)CC(=O)C=C(c2ccc(-c3cccc(C(N)=O)c3)cc2)C1=O,nt,i,i,nt,nt
CCO[C@H]1OC(C(=O)N2CCN(Cc3ccc4c(c3)OCO4)CC2)=C[C@@H](c2cn(C(C)=O)c3ccccc23)[C@@H]1CCCO,-1%,i,?,10µM*,-2%
Cc1[nH]n2c(=O)cc(C(C)(C)C)nc2c1-c1ccccc1,?,?,7.3µM*,?,?
CCCC(=O)N1CCC1(C)C(=O)Nc1ncc(C(=O)OC)s1 (configuration not stated),nt,i,i,nt,nt
O=C(Nc1ccc(N2CCCC2)c(Cl)c1)c1ccc2c(c1)OCCO2,1%,i,?,nt,11%
CCOC(=O)C1CCN(CC(=O)c2c(C)n(C)c3ccc(OC)cc23)CC1,-8%,i,i,1%,-7%
COc1ccc(OC)c(-c2cc(C(=O)Nc3cc(C)n(Cc4ccc(Cl)cc4)n3)no2)c1,3%,i,?,21µM*,-11%
